Rab9 prom act: Rab9 promoter activation; Huh7 Rab9 promoter-luciferase reporter, luminescence, 24 h; actives 2.8% (n = 320,000); Potency, µM (titrated, usually from 9.22 µM), most hits filed as activators; also: nearly all actives have a fitted effect of over 60% in size
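Measured in stably transfected Huh7 cells bearing a Rab9 promoter–luciferase construct: 24 h compound treatment at 37 °C, followed by luminescence detection.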
SMN2 splice up: enhancers of SMN2 splice variant expression; HEK293 SMN2-luciferase splicing reporter, luminescence, 30-36 h; Potency, µM (highest dose often 46.1 µM), actives largely listed as activators; actives 2.8% (n = 210,000); AID 1458; also: nearly all actives have a fitted effect of over 55% in size
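qHTS luciferase splicing reporter: luminescence rises when SMN2 exon 7 is included in transfected HEK293 cells. Compound exposure lasted 30-36 h at 37C, with 4.5 mM final sodium butyrate as control, followed by a ONE-Glo read.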
ELG1 repair inh: ELG1-dependent DNA repair inhibition. HEK293T ELG1-luciferase reporter, luminescence, 16 h; DNA damage induced by 5-fluorouridine. Potency, µM (top dose mostly 46.1 µM), usual class: inhibitors. actives 2.3% (n = 330,000). AID 504467; also: nearly all actives have a fitted effect of over 55% in size
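Reporter activity after DNA damage by 5-fluorouridine is monitored. Compound-treated cells incubate 16 hr at 37 °C, then ONE-Glo is added for 30 min before luminescence reading.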
FLuc modulator: counter-screen for miR-21 project: firefly luciferase inhibitors or activators | purified FLuc, Km substrates, luminescence inhibition | Potency, µM (highest dose often 57.5 µM), actives largely listed as inhibitors | actives 6.9% (n = 360,000) | AID 588342; also: nearly all actives have a fitted effect of over 55% in size
Target sequence (P08659 whole entry, looked up): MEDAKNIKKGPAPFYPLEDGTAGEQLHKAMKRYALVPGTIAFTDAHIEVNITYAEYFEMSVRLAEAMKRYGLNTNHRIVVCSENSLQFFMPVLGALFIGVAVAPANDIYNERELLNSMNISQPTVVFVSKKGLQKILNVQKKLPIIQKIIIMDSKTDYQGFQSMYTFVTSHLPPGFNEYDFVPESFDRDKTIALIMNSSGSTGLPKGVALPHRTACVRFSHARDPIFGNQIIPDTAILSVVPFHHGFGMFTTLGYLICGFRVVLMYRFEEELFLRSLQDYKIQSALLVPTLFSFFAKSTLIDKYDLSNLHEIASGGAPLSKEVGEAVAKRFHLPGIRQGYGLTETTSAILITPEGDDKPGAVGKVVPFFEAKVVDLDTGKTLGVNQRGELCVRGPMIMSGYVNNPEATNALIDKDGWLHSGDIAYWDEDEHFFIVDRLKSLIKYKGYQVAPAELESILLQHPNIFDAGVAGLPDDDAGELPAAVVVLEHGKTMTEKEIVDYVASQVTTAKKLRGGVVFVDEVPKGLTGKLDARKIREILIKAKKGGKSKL
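Purified P. pyralis luciferase (10nM final) with 10uM D-luciferin and 10uM ATP (Km levels) in 50mM Tris acetate pH 7.5, 10mM Mg acetate, 0.01% Tween-20, 0.05% BSA; qHTS 6-point titration, ~60 µM downward; luminescence read.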
ELG1 genotoxic: induces genotoxicity in HEK293T cells with luciferase-tagged ELG1; HEK293T ELG1-luciferase reporter, luminescence, 16 h; actives 1.3% (n = 330,000); Potency, µM (titrated, usually from 46 µM), usual class: activators; AID 504466; also: nearly all actives have a fitted effect of over 60% in size
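Step 1: seed 2,000 HEK293T ELG1-luciferase cells per well. Step 2: add compound or DMSO, incubate 16 hr at 37 °C. Step 3: ONE-Glo, 30 min at room temperature, read luminescence.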
NPC1 promoter act: activates the NPC1 promoter. Huh7 NPC1 promoter luciferase reporter, 24 h. AID 485313. Potency, µM (series often up to 9.22 µM), actives largely listed as activators. actives 2.4% (n = 320,000); also: nearly all actives have a fitted effect of over 60% in size
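Readout is luciferase luminescence, reflecting NPC1 promoter activation in stably transfected Huh7 cells after 24 h compound exposure at 37 °C in reduced-serum medium with 10% FBS.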
A number is an active result; n = inactive; u = inconclusive; x = no result shown; [ ] = dose if it differs, or a comment. Sampled rows, rich in hits. Any-hit rate of the full collection: about 9.4%. Calls follow the shape of the dose curve; as a rule, active = well fitted curve in the direction sought with a large enough effect; inconclusive = small, poorly fitted or top-dose-only effect, or another doubt; inactive = no such curve, though single readings can be large; an effect the other way counts as inactive or inconclusive.

SMILES	Rab9 prom act	SMN2 splice up	ELG1 repair inh	FLuc modulator	ELG1 genotoxic	NPC1 promoter act
Cc1ccc2c(c1)c1c(n2C)C(C(N)=O)CCC1 (stereo unspecified)	n	n	n	n	n	n
COC(=O)N1CCC[C@@]2(CCN(C(=O)Nc3ccccc3)C2)C1	x	n	x	x	x	x
CN(C)c1ccc(-c2c(-c3ccc4c(c3)OCO4)noc2-c2ccsc2)cn1	n	x	u	u	n	n
O=C(Nc1ccc(N2CCN(Cc3ccccc3Cl)CC2)cc1)c1cccnc1	n	n	u	n	n	n
CCn1c(SCC(=O)Nc2nc(-c3ccccc3)cs2)nc2c1c(=O)n(C)c(=O)n2C	n	n	n	n	u	n
Cc1c(C(=O)O)cnc2cc(-c3ccc(Cl)cc3)nn12	u	11.2µM	u	9.53µM	u	u
COc1ccc(C2CC(c3ccc(OC)c(OC)c3)=NN2S(C)(=O)=O)cc1 (stereo unspecified)	0.5µM	x	u	8.5µM	u	1µM
CC(Nc1oc(-c2ccc(COc3ccccc3)o2)nc1C#N)c1ccccc1 (stereo unspecified)	x	x	x	n	x	x
O=C1C=C(NCc2ccccc2)CCC1	n	n	n	n	n	n
Cn1c(NC(=O)c2cc(-c3ccc4c(c3)OCO4)nc3ccccc23)cc(=O)n(C)c1=O	n	10µM	u	2.1µM	u	n
Cc1ccc(Cl)cc1NC(=O)C(C)n1nc(-c2ccccc2)ccc1=O (stereo unspecified)	x	n	x	n	x	x
COc1cccc(Cc2nc3ccccc3nc2SCC(=O)NCc2ccc(C)cc2)c1	x	x	x	n	x	x
O=C(CNC(=O)c1ccccc1)c1ccccc1	0.45µM	x	u	6.7µM	u	0.71µM
CCc1ccc(OCC(=O)Nc2ccncc2)cc1	n	x	n	11µM	n	n
CCc1cccc(C)c1NC(=O)CN1C(=O)C2(SCC(=O)N2c2cccc(F)c2)c2ccccc21 (stereo unspecified)	x	x	x	n	x	x
Cc1c(C(=O)N2CCN(Cc3ccc4c(c3)OCO4)CC2)sc2ncnc(N3CCN(c4ccccc4)CC3)c12	n	x	4.6µM	n	n	n
Cn1cnnc1SCc1ccc(C(=O)N=Nc2c(O)n(Cc3ccc(Cl)cc3)c3ccccc23)cc1	n	n	9.2µM	u	n	n
O=C(O)Cc1sc(N/N=C\c2ccncc2)nc1-c1ccccc1	n	x	n	15µM	n	n
COc1ccc(NC(=O)CCc2c(C)nc3c(c2C)c(=O)n(C)c(=O)n3C)c(OC)c1	x	n	x	n	x	x
CCCc1cc(N2CCN(c3cc(Cl)ccc3C)CC2)n2cnnc2n1	x	n	x	n	x	x
Cc1cc2oc3c(c(=O)c2cc1C)C(c1cccc(Br)c1)N(Cc1ccco1)C3=O (stereo unspecified)	n	n	0.63µM	n	n	n
CNc1cc([N+](=O)[O-])ccc1N/C=C/C(=O)c1cccs1	n	n	u	n	n	n
CCS(=O)(=O)Nc1ccc(C2=NN(C(=O)c3ccccc3)C(c3cccs3)C2)cc1 (stereo unspecified)	n	x	16µM	n	n	n
CCOc1ccc(OCC)c(NC(=O)C(NS(=O)(=O)c2ccc(Br)s2)c2ccccc2)c1 (stereo unspecified)	x	n	x	n	x	x
Cc1ccc(N2C(=O)CS(=O)(=O)C23C(=O)N(Cc2ccccc2F)c2ccccc23)cc1Cl (stereo unspecified)	x	n	x	n	x	x
SMILES	Rab9 prom act	SMN2 splice up	ELG1 repair inh	FLuc modulator	ELG1 genotoxic	NPC1 promoter act
COc1ccc(OC)c(CNC(=O)C2CCN(c3nc4ccccc4nc3C(F)(F)F)CC2)c1	x	x	x	n	x	x
Cc1ccc(CCC(=O)Nc2ccccc2C(=O)O)o1	u	x	u	17µM	u	u
CN1CCN(C(c2ccc(F)cc2)c2sc3nc(-c4ccco4)nn3c2O)CC1 (stereo unspecified)	x	x	x	n	x	x
CC(NC(=O)COC(=O)Cc1ccc(-c2ccccc2)cc1)c1ccccc1 (stereo unspecified)	n	u	n	u	n	n
COC(=O)c1ccc(-c2nc3cc(Cl)c(N)cc3s2)cc1	0.89µM	1.4µM	u	0.076µM	u	0.71µM
O=c1cc(-c2ccccc2)[nH]n1-c1ccc([N+](=O)[O-])cc1	u	n	u	15µM	n	n
COc1ccccc1NC(=O)COC(=O)C12CC3CC(CC(Br)(C3)C1)C2	x	x	n	x	n	x
Cc1ccc2nc(-c3ccc(NS(=O)(=O)c4ccccc4)cc3)sc2c1	n	n[1.84 µM]	u	13µM	n	n
CCN(c1ccc(Cl)cc1)S(=O)(=O)c1nnc(NC(=O)c2ccccc2C)s1	x	x	x	n	x	x
CN(C)c1ccc(N=C/C=C2\N(C)c3ccccc3C2(C)C)cc1	n	n	u	15µM	n	n
O=C(COC(=O)/C=C/c1cccc(F)c1)Nc1ncccn1	n	x	n	n	n	n
COc1ccc(Nc2ncnc3scc(-c4ccc(OC)cc4)c23)cc1	n	n	11.6µM	n	n	n
O=C(Nc1cccc(Cl)c1Cl)c1ccc(-c2ccccc2)cc1	u	u	u	u	u	2.51µM
O=C(c1ccc2oc(CCc3ccccc3)nc2c1)N1CC[C@H](O)C1	1.4µM	x	u	u	u	3.5µM
CCCn1nc2cc(C(=O)NCc3ccc(C)cc3)ccc2c1OCC	n	n	n	n	n	n
COc1cccc(-c2nc(CC(=O)O)cs2)c1OC	n	n	u	n	n	n
COc1ccc(NC(=O)COC(=O)CCNS(=O)(=O)c2ccccc2)cc1OC	n	n	n	n	n	n
C/C(=N\Nc1cc(Cl)nc(C)n1)c1ccccc1	u	n	u	9.53µM	n	u
COc1cccc(N2CC(O)Cn3c2nc2c3c(=O)n(CCCc3ccccc3)c(=O)n2C)c1 (stereo unspecified)	n	n	23µM	n	n	n
CN(C1CCCCC1)S(=O)(=O)c1ccc(C(=O)N2CCN(c3nc4ccccc4s3)CC2)cc1	n	n	9.2µM	n	n	n
Cc1cc(/C=C2\SC(=S)NC2=O)c(C)n1-c1cccc(O)c1	1.6µM	x	u	1.1µM	u	2.5µM
O=C(CNC(=O)c1ccccc1F)OCCCOC(=O)CNC(=O)c1ccccc1F	n	x	u	n	n	n
CCC(=O)N1CCN(c2nc3ccccc3s2)CC1	3.2µM	n	u	17µM	n	u
COc1cc(NC(=O)c2ccc3c(c2)OCCO3)ccc1NC(=O)c1ccccc1Cl	n	x	n	n	n	n
NS(=O)(=O)c1ccc(N/N=C/c2cn(-c3ccccc3)nc2-c2cccs2)cc1	n	x	n	11µM	n	n
O=[N+]([O-])c1ccc(C[n+]2cccc3ccccc32)cc1	n	n	n	n	n	n
COc1ccc(-c2csc3ncnc(N4CCN(c5cccc(Cl)c5)CC4)c23)cc1	n	x	u	n	n	n
Cc1cc(=O)oc2c(C(=O)/C=C\c3cccs3)c(O)ccc12	n	n	n	n	n	u
COc1ccc(-c2cc(C(C)=O)c(C)n2CCC(=O)Nc2ccc(C)c(Cl)c2)cc1	x	x	x	n	x	x
CCOC(=O)c1cnn(-c2cc(C)c3ccccc3n2)c1N	n	n	n	8.5µM	n	u
